Experimental findings from PubChem BioAssay (EPA / NIEHS) are described below.

SMILES strings stand for the structures. Activity calls are given as the source filed them. The calls were made as follows: active = hit-call score of the fitted dose curve at least 0.9, where 1 is the maximum; inactive = score below 0.9.

Broadly, the AC50 is the concentration giving half of the maximal activity seen.

The nature of test [1]: ATG_CRE_CIS: Attagene CIS-FACTORIAL HepG2 Assay for human cAMP Responsive Element (CRE) binding protein 3 (AID 2282926). The settings on record: HepG2 CRE cis-reporter, Attagene multiplexed mRNA; actives raise or lower the signal. An outline of the steps: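 Transfected HepG2 were treated for 24 hours, then RNA was extracted and reporter cDNA amplified with sequence-specific primers. Labelled fragments were separated by capillary electrophoresis, and the CRE signal was fitted bidirectionally with DMSO as baseline.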

The target of test [2] is CCAAT/enhancer-binding protein beta (Homo sapiens) (UniProt P17676). The test is described as follows: ATG_C_EBP_CIS: Attagene CIS-FACTORIAL HepG2 Assay for human CCAAT/Enhancer Binding Protein (C/EBP) beta (AID 2282927). The conditions noted are these: HepG2 Attagene cis-factorial transcription factor reporter; actives raise or lower the signal. The method in brief:
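HepG2, transient MRTU transfection, 24 h treatment. RT-PCR plus CE fluorescence; DMSO negative control, bidirectional fit.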

Test [3] in a line: ATG_CMV_CIS: Attagene CIS-FACTORIAL HepG2 Assay for human CMV (Internal Marker) (AID 2282928).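 Also: endpoint acts as a background internal control marker rather than a target.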 The conditions noted are these: HepG2 CMV promoter reporter, transcription factor profiling; actives raise or lower the signal. An outline of the steps:
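Endogenous transcription factor activity read in HepG2 via transfected cis-promoter reporter units. After 24 h dosing, reporter mRNA measured by RT-PCR/capillary electrophoresis; gain or loss of signal fit relative to DMSO.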

A short description of test [4]: ATG_DR4_LXR_CIS: Attagene CIS-FACTORIAL HepG2 Assay for human Liver X Receptor (LXR), DR4 submotif (AID 2282929). The settings on record: HepG2 Attagene DR4 cis-reporter, mRNA transcription; actives raise or lower the signal. The method in brief: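 DR4 cis-reporter in HepG2, 24 h exposure. Detection: RT-PCR, 6-FAM labelling, CE fragment analysis. Endpoint fitted bidirectionally, DMSO = baseline.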

Test [5] addresses Aryl hydrocarbon receptor (Homo sapiens) (UniProt P35869). The test is described as follows: ATG_Ahr_CIS: Attagene CIS-FACTORIAL HepG2 Assay for human Aryl Hydrocarbon Receptor (Ahr) (AID 2282930). The settings on record: HepG2 AhR cis-factorial reporter transcription; actives raise or lower the signal. An outline of the steps:
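Endogenous factor activity is tracked through cis-promoter reporter units transfected into HepG2 cells. Transcript levels at 24 h are read by fluorescent RT-PCR and capillary electrophoresis, with activity in either direction scored relative to DMSO.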

Test [6] in a line: ATG_AP_1_CIS: Attagene CIS-FACTORIAL HepG2 Assay for human Activator Protein 1 (AP-1) (AID 2282931). The conditions noted are these: HepG2 Attagene cis-factorial AP-1 reporter mRNA; actives raise or lower the signal. The method in brief:
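Cis-regulated reporter units transiently expressed in HepG2 report endogenous transcription-factor activity. Signal: reporter mRNA at 24 h, via RT-PCR and fluorescent capillary electrophoresis. Endpoint derived by bidirectional fitting, DMSO as negative control.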

A short description of test [7]: ATG_AP_2_CIS: Attagene CIS-FACTORIAL HepG2 Assay for human Activator Protein 2 (AP-2) (AID 2282932). The conditions noted are these: HepG2 AP-2 cis-reporter, Attagene transcription factor profiling; actives raise or lower the signal. The method in brief:
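Multiplexed mRNA reporter assay in HepG2: cis-regulated units report endogenous factor activity after 24 h treatment. Fluorescence from capillary electrophoresis of RT-PCR products gives the signal, with DMSO as baseline.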

Test [8] in a line: ATG_BRE_CIS: Attagene CIS-FACTORIAL HepG2 Assay for human Bone Morphogenetic Protein (BMP) Response Element (BRE) (AID 2282933). The conditions noted are these: HepG2 BMP response element reporter, Attagene transcription factor profiling; actives raise or lower the signal. An outline of the steps: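 HepG2 cells transiently transfected with CIS reporter units (endogenous TF activity, BMP response element), dosed 24 h. Reporter mRNA quantified by RT-PCR, fluorescent labelling and capillary electrophoresis; bidirectional fit vs DMSO baseline.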

In test [9] the target is Retinoic acid receptor alpha (Homo sapiens) (UniProt P10276). Nature of the test: ATG_DR5_RAR_CIS: Attagene CIS-FACTORIAL HepG2 Assay for human Retinoic Acid Receptor Alpha (RARE), DR5 submotif (AID 2282934).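 As to AC50: reporter responds to endogenous RAR alpha beta and gamma in HepG2 not RARA alone.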 The settings on record: HepG2 Attagene cis-factorial RARE DR5 reporter, mRNA; actives raise or lower the signal. An outline of the steps:
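After 24 h of chemical exposure, transiently transfected HepG2 cells were lysed for total RNA; the DR5-regulated reporter transcript was quantified via RT-PCR and capillary electrophoresis, with activity fitted bidirectionally against DMSO.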

The target in test [10] is Transcription factor E2F1 (Homo sapiens) (UniProt Q01094). The test is described as follows: ATG_E2F_CIS: Attagene CIS-FACTORIAL HepG2 Assay for human E2F Transcription Factor 1 (AID 2282935). The conditions noted are these: HepG2 Attagene cis-reporter, E2F reporter RNA transcripts; actives raise or lower the signal. An outline of the steps: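 Measures reporter transcript levels via RT-PCR with capillary electrophoresis detection in HepG2 cells harboring cis-regulated reporter units; 24 h post-dose; bidirectional curve fitting with DMSO as baseline.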

Test [11] in a line: ATG_M_61_CIS: Attagene CIS-FACTORIAL HepG2 Assay for M61 Transcription Factor (Internal Marker) (AID 2282937). The conditions noted are these: HepG2 Attagene CIS-FACTORIAL M61 internal marker reporter; actives raise or lower the signal. An outline of the steps:
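Background-control endpoint: HepG2 cells with cis-regulated reporter constructs, 24 h exposure, reporter mRNA detected via fluorescent primer extension and capillary electrophoresis; values from bidirectional fitting with DMSO baseline.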

Test [12] in a line: ATG_EGR_CIS: Attagene CIS-FACTORIAL HepG2 Assay for human Early Growth Response 1 (EGR1) (AID 2282938). The settings on record: HepG2 Attagene CIS-FACTORIAL EGR reporter mRNA; actives raise or lower the signal. The method in brief:
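Endpoint derived by bidirectional fitting versus DMSO vehicle. Method: cis-promoter reporter units transfected into HepG2, 24 h dosing, RNA isolation, RT-PCR with 6-FAM primer extension and HpaI digestion, then capillary electrophoresis fluorescence detection.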

Test [13] in a line: ATG_E_Box_CIS: Attagene CIS-FACTORIAL HepG2 Assay for human Enhancer Box (E-box) (AID 2282936). The conditions noted are these: HepG2 E-box cis-reporter transcription, actives raise or lower the signal. An outline of the steps:
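First, HepG2 cells receive multiple cis-regulated reporter constructs by transient transfection. Next, chemicals are applied for 24 h. Finally, reporter mRNA is quantified via RT-PCR and capillary electrophoresis, with DMSO as baseline.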

Chain of Aryl hydrocarbon receptor (Homo sapiens) (P35869 whole entry, looked up): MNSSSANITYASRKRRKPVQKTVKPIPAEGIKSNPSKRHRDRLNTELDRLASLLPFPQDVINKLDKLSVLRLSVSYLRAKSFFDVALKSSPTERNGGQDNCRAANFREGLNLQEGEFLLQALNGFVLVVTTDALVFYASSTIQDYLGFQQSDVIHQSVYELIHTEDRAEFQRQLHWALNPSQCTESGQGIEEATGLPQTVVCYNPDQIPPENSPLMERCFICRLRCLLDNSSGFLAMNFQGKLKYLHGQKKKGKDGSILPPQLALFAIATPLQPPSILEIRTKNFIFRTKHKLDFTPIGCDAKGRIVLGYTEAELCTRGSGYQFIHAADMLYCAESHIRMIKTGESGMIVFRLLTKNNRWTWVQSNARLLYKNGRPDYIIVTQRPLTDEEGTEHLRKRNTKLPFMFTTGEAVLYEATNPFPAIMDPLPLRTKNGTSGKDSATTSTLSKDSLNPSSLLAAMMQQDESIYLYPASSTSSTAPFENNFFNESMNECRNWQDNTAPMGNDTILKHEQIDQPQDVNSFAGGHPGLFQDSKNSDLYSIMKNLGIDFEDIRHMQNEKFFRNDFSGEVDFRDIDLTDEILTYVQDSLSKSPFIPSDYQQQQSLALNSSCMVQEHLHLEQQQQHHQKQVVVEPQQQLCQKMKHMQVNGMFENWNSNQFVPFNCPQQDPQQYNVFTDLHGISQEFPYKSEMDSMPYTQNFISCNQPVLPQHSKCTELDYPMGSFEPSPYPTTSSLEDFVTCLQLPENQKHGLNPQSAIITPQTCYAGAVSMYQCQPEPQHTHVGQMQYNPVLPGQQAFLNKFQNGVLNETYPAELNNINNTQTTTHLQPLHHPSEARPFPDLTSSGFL
Chain of Transcription factor E2F1 (Homo sapiens) (Q01094 whole entry, looked up): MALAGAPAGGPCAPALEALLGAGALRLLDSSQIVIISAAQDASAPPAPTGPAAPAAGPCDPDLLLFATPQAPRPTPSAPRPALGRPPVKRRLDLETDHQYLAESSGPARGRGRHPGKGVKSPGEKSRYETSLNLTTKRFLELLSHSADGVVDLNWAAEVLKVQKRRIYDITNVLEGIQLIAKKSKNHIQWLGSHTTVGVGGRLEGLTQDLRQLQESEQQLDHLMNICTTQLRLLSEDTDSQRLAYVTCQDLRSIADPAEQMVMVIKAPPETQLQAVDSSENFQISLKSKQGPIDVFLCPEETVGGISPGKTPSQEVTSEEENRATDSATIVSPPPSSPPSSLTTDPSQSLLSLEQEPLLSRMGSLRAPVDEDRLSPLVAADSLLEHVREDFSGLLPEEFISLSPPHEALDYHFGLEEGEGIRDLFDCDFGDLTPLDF
Chain of CCAAT/enhancer-binding protein beta (Homo sapiens) (P17676 whole entry, looked up): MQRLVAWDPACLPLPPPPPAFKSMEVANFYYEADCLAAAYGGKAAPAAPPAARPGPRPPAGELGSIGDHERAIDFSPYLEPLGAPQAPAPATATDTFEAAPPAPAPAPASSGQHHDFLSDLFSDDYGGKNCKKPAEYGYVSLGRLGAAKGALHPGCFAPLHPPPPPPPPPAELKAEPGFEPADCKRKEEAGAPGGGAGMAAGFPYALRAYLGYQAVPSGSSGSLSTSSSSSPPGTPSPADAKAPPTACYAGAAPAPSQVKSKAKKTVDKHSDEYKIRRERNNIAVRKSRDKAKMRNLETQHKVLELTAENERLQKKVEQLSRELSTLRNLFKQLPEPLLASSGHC
Chain of Retinoic acid receptor alpha (Homo sapiens) (P10276 whole entry, looked up): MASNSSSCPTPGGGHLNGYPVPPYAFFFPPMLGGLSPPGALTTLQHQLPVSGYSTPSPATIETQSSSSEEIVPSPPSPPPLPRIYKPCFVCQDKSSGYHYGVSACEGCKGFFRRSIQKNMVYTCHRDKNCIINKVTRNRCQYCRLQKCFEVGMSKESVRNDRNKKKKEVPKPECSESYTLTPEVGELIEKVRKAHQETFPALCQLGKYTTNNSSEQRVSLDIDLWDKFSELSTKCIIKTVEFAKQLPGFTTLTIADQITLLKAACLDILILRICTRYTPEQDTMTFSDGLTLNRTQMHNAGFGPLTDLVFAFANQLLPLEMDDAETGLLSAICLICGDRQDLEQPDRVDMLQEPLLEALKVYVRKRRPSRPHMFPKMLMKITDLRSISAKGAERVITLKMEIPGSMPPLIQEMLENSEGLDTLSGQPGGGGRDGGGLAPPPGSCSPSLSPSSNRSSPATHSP

`O=C(NC(=O)c1c(F)cccc1F)Nc1cc(Cl)c(OC(F)(F)C(F)C(F)(F)F)cc1Cl` (stereo not given): the compound was classed as inactive in test [1], in [2], in [3], in test [4], in test [7] and in test [8]. Further, the call in test [9], in test [10], in test [11] and in test [12] was inactive. The values for the half-maximal activity concentration (AC50) in [5] and in [6] were 27.7 µM (active) and 100 µM (active), respectively.

`CCOC(=O)Cc1ccccc1`: the compound was classed as inactive in test [1], in [2], in test [3], in [4], in test [5] and in [6]. Besides, the compound was called inactive in test [7], in [8], in test [9], in test [13], in [11] and in test [12].

Turning to `CN(N=O)c1ccc([N+](=O)[O-])cc1`, the call in [1], in [2], in test [3], in test [4], in test [6] and in [7] was inactive. For the same compound, the compound was called inactive in [8], in test [9], in [10], in [11] and in test [12]. The concentration at half-maximal activity (AC50) in [5] was 26.8 µM (active).

As to `Nc1ccc(-c2ccccc2)cc1`, the outcome in test [1], in test [2], in [3], in test [4], in test [5] and in test [6] was inactive. Besides, the compound was called inactive in test [7], in [8], in test [9], in test [10], in [13] and in [11]. Further, the result in [12] was inactive.

For `N#Cc1ccccc1N`, the call in [1], in test [2], in test [3], in test [4], in test [6] and in [7] was inactive. Moreover, the compound was called inactive in [8], in test [9], in test [10], in test [11] and in test [12]. In test [5], the concentration at half-maximal activity (AC50) was 33.2 µM (active).

With `COc1nn(C(=O)NS(=O)(=O)c2ccccc2OC(F)(F)F)c(=O)n1C`, the compound was classed as inactive in [1], in [2], in [3], in test [4], in test [5] and in [6]. Also, the call in test [7], in test [8], in test [9], in test [10], in test [11] and in [12] was inactive.

As to `Cc1c([N+](=O)[O-])c(C)c([N+](=O)[O-])c(C(C)(C)C)c1[N+](=O)[O-]`, the compound was called inactive in [1], in [2], in test [5], in test [6], in test [7] and in test [8]. The call in test [10], in test [13], in test [11] and in test [12] was inactive. The concentration at half-maximal activity (AC50) in [3] was 100 µM (active); in test [4], 60.7 µM (active); in [9], 3.83 µM (active).

Turning to `CS(=O)(=O)c1ccc(C(=O)C2C(=O)CCCC2=O)c(Cl)c1COCC(F)(F)F`, the outcome in test [1], in test [2], in test [3], in [4], in test [5] and in test [6] was inactive. Besides, the outcome in test [7], in test [8], in [9], in test [10], in test [11] and in test [12] was inactive.

For `CC(c1ccccc1)(c1ccc(O)cc1)c1ccc(O)cc1`, the outcome in [1], in test [2], in test [3], in test [5], in [7] and in test [8] was inactive. Further, the outcome in test [9] and in test [11] was inactive. Also, the AC50 in test [4] is 11.1 µM (active); in [6] it was 7.98 µM (active); in test [13] it was 16.9 µM (active); in test [12], 12.3 µM (active).

Consider `OCC(c1ccc(Cl)cc1)c1ccc(Cl)cc1`, for which the compound was called inactive in test [1], in test [2], in [5], in test [7], in test [8] and in test [9]. Also, the outcome in [11] was inactive. The half-maximal activity concentration (AC50) in test [3] is 45.2 µM (active); in test [4], 50.2 µM (active); in test [6], 51.6 µM (active); in [12] it was 53.2 µM (active).

Consider `N#CS`, for which the call in test [1], in test [2], in test [3], in test [4], in test [5] and in test [6] was inactive. Also, the compound was called inactive in test [7], in [8], in test [10], in test [13], in [11] and in test [12].

Turning to `CCOC(=O)OC1=C(c2cc(C)ccc2C)C(=O)NC12CCC(OC)CC2` (stereo not given), the result in [1], in test [2], in test [3], in test [4], in [5] and in test [6] was inactive. Moreover, the outcome in test [7], in test [8], in test [10], in test [13], in test [11] and in test [12] was inactive.
